ChEMBL document CHEMBL4513216, “Probing the Open Global Health Chemical Diversity Library for Multistage-Active Starting Points for Next-Generation Antimalarials” (ACS Infect Dis, 2020)
Screen size: about 69,000 compounds; about 8,600 (12%) showed an effect of 50% or more. Only a selection was taken, and strong results are over-represented in it overall.

What follows are molecules tested on Plasmodium berghei (assay: Screen against P. berghei liver stage (PbLuc), transformed with Luciferase, at 10uM). Settings: tested at 10 uM.
Assay type: functional, HepG2

| Structure (SMILES) | INHIBITION [%] |
| --- | --- |
| O=C(NCc1ccccc1Cn1cncn1)C1CC1 | 49.8 |
| CCC(C)NC(=O)c1ccc(NC(=O)CCCn2cncn2)c(C)c1 (configuration not stated) | 5.64 |
| CCC(NC(=O)c1nn(C)cc1C(=O)O)c1ccc(C)cc1C (configuration not stated) | 32.3 |
| COc1ccc(C(=O)NCc2ccon2)cc1F | 11.6 |
| c1csc(CN2CCCn3cnc(COCC4CC4)c3C2)n1 | 37.8 |
| Cc1nc(CN(C)C2CCN(CC3CCCC3)C2)no1 (configuration not stated) | -22.9 |
| CC(C)CC1CC(=O)Nc2c1cnn2Cc1ccco1 (configuration not stated) | 50.2 |
| N#CC(NC(=O)CCCOc1cccnc1)c1ccccc1Cl (configuration not stated) | 40.9 |
| CCn1ncc2c1CN(CCc1cccc(Cl)c1)CC2COC (configuration not stated) | 59.3 |
| O=C1NC(c2ccccc2)=N[C@@]12CC[C@@H]1CN(CC3CCOCC3)C[C@@H]12 | 2.74 |
| O=C(Cc1c(F)cccc1Cl)Nc1cc(N2CCCC2)ncn1 | -27.8 |
| O=C(O)c1cccc(CN2CCCC(Cc3ccn[nH]3)C2)c1 (configuration not stated) | -0.05 |
| Cc1nc(CCN)cc(N2CCOc3ccc(Cl)cc3C2)n1 | -43.5 |
| COCCN1CCN(c2ccc3ccc(C(=O)NC4CC4)cn23)CC1 | 18.6 |
| O=C1CC2(CCN(Cc3ccc4cccc(O)c4n3)CC2)CN1 | 58.6 |
| COc1c(C)cnc(CN2CCC(N(C)C(=O)C3CC3)CC2)c1C | -2.19 |
| CS(=O)(=O)Nc1ccn(Cc2ccc(Br)cc2)n1 | 49.9 |
| CC(SCCS(C)(=O)=O)c1nc(Cc2ccc(F)cc2)no1 (configuration not stated) | 12.4 |
| Cc1cncc(C(=O)N2CC[C@@]3(C[C@H](NS(C)(=O)=O)CCO3)C2)c1 | 54.4 |
| Cc1ccc(CN2CC3(CCNCC3)CCC2=O)c(F)c1F | 71.1 |
| OCC1CCCN(c2ncnc3c2Cc2ccccc2OC3)C1 (configuration not stated) | 32.1 |
| CS(=O)(=O)NC[C@@H]1OC[C@H]2CN(C(=O)c3ccccn3)CC[C@H]21 | -2.17 |
| CC(C)(C)c1nc(CN(Cc2cccs2)C2CCS(=O)(=O)C2)cs1 (configuration not stated) | 59.4 |

| Structure (SMILES) | INHIBITION [%] |
| --- | --- |
| CC(C)NC(=O)c1ccn(COc2c(Cl)cccc2Cl)n1 | 35 |
| COCCNC(=O)CN(C)CCn1nc2ccccn2c1=O | 23.8 |
| CNC(=O)c1cnn2c(C3CCCN3C)ccnc12 (configuration not stated) | -6.73 |
| O=C(NCCNCC1CNc2ccnn2C1)c1ccc(F)cc1 (configuration not stated) | 32.4 |
| Cc1cnn(CC2CCN(CC(O)COc3ccccc3)CC2)c1 (configuration not stated) | 14.5 |
| N#Cc1cccc(S(=O)(=O)NC(=O)C2CC(c3ccccc3)=NO2)c1 (configuration not stated) | 33.4 |
| Cc1nn2c(N3CCCC(C(N)=O)C3)cc(-c3ccccc3)nc2c1C (configuration not stated) | -32.2 |
| COCCN1CC(O)CN(C(=O)c2ccc(SC)cc2)CC1=O (configuration not stated) | 29 |
| Cc1cc(NC(=O)c2ccc(F)cc2Cl)n(C)n1 | -23.8 |
| O=S(=O)(c1ccccc1)N1CCCN(CCCn2ccnc2)CC1 | 37 |
| CCS(=O)(=O)N1CCO[C@H]2[C@H](OCCCn3cccn3)CC[C@@H]21 | -0.182 |
| CNC(=O)CN1CC[C@H]2CN(C(=O)c3cccc(C)c3)C[C@H]2C1 | 8.52 |
| O=C(c1cnc(O)cn1)N1CCC(CN2CCOCC2)CC1 | -30.3 |
| CCC[C@H]1CN(S(=O)(=O)c2c(C)noc2C)C[C@@H]1N | -28.9 |
| OCCNc1nccc(-c2c[nH]nc2-c2ccco2)n1 | -43.4 |
| CN(Cc1ccccc1-n1cccn1)c1nc(N)nc2c1CCNCC2 | -18 |
| CN(C)C(=O)N1C[C@H]2CC[C@@H](C1)N(C(=O)c1c(Cl)cccc1Cl)C2 | 12.1 |
| O=C(C1CC=CC1)N1CCC2(CC1)CNCCO2 | 29 |
| Nc1ncnc2nc(C3CCCCN3)ccc12 (configuration not stated) | 26.45 |
| O=S(=O)(c1cccc(F)c1)N1CC[C@H]2[C@H]1CCN2c1ncccn1 | -12.4 |
| O=C(NCCn1nc(-n2cncn2)ccc1=O)c1ccsc1 | 6.12 |
| O=C(NCCn1nc(C2CCNC2)c2cccnc21)c1ccccc1 (configuration not stated) | -11.7 |
| Cc1cccc(CN(Cc2ccccn2)S(=O)(=O)N(C)C(C)C)c1 | -12.4 |

| Structure (SMILES) | INHIBITION [%] |
| --- | --- |
| CC(C)OCCSCCn1nc2ccccn2c1=O | 1.41 |
| N[C@@H](Cc1c[nH]cn1)C(=O)N1CCC(Oc2ccc(Cl)cc2)CC1 | 43.9 |
| Cc1nc(CN2CCO[C@H]3[C@@H](OCc4ccccn4)CC[C@@H]32)cs1 | 40.4 |
| CCCn1cc(-c2ccnc(NC3CCc4ccccc43)n2)c(C)n1 (configuration not stated) | 82.2 |
| O=S(=O)(c1cc2ccccc2o1)N1CCCC1 | 59.4 |
| Cc1noc(CNC(=O)c2ccccc2-n2cc(CN)cn2)n1 | 20.8 |
| Cc1nn(C)c(Cl)c1CNCc1cccnc1N1CCOCC1 | 41.8 |
| Cc1sc2ncc(-c3ccnc(NC4CCN(C)CC4)n3)c(=O)n2c1C | 24.8 |
| COc1ccc2c(c1)C1(CCNCC1)CC2NC1CC1 (configuration not stated) | 94.6 |
| Cc1cccnc1NC(=O)NCc1ccc(N2CCNC(=O)C2)cc1 | 21.7 |
| Cc1nn(C)c(Cl)c1C1CCCN1C(=O)CCNc1ncccn1 (configuration not stated) | -35.7 |
| N#Cc1ccc(NC2CCN(c3ncccn3)CC2)cc1C(F)(F)F | 68.2 |
| NC(=O)C1CCN(c2cncc(-n3cccn3)n2)CC1 | 48.3 |
| Cc1cc(N(C)Cc2ncc[nH]2)nc(-c2cccnc2)n1 | -18.5 |
| CN(Cc1ccco1)C(=O)C1CSCN1C(=O)c1cccs1 (configuration not stated) | -31.8 |
| Cc1cccc(C(=O)N2CCCN(Cc3cnn(C)c3)CC2)n1 | 31.8 |
| N#Cc1ccc(N2CCC3(CC2)CC(Oc2cccnc2)CO3)cc1 (configuration not stated) | 73.3 |
| CCNC(=O)[C@@H]1C[C@@H](N)CN1Cc1ccc(Sc2ccc(C)cc2)o1 | 77.7 |
| Cn1c2ncccc2c(=O)n1CC(=O)Nc1ccc(F)c(F)c1 | 41.8 |
| c1c(CN2CCOCC2)nc2n1CCN(C1CCOCC1)C2 | 27.5 |
| Cn1cc(N2C(=O)CC[C@@H]3[C@H]2CCN3C(=O)c2cscn2)cn1 | 52 |
